# From PubChem BioAssay AID1851 (National Center for Advancing Translational Sciences (NCATS), 2009)
# Screen size: about 16,000 compounds; about 2,600 (16%) were called active. Another 20% or so got no clear call; they are omitted. The call rests on the fitted dose curve; in most records, active means well fitted curve in the direction sought with a large enough effect; inconclusive means small, poorly fitted or top-dose-only effect, or effect the other way; inactive means no such curve, though single readings can be large or run the other way. Only a sample is shown.
# Molecular target: Cytochrome P450 2D6 (Homo sapiens) (UniProt P10635)
# Sequence (P10635 whole entry, looked up): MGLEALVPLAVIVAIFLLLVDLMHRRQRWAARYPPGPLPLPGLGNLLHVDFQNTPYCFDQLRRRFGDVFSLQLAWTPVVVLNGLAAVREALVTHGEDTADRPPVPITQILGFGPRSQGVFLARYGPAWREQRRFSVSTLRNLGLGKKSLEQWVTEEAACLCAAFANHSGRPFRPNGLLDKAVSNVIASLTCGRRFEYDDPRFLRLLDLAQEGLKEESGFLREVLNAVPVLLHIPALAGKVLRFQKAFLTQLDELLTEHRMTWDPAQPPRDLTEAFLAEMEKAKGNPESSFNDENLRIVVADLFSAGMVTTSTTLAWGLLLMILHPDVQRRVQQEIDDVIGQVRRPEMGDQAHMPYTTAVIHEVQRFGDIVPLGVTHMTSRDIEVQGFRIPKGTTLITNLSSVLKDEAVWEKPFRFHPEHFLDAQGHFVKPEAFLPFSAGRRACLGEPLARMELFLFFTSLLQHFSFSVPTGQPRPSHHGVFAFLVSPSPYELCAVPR
# Assay: Cytochrome panel assay with activity outcomes
# Conditions: recombinant CYP, pro-luciferin dealkylation, luminescence, p450-cyp2d6; series mostly up to 57.1 µM; activity, negative = inhibition: at the top concentration
# On the % scale 0 is the no-effect control and ±100 the full control effect.
SMILES,"activity, negative = inhibition",AC50
O=C(O)CCCSc1nc2ccccc2s1,-8.66% [at 11.4 µM] (inactive),
CN(C)C(=O)c1ccc(-c2nc(NC3CCNCC3)c3ccccc3n2)cc1,-2.47% (inactive),
CC(C)C(NC(=O)C12CC3CC(CC(C3)C1)C2)C(=O)NC1=NCCS1 (stereo not given),-10.7% (inactive),
O=C(NCc1ccccc1)c1ccc(Cl)cc1[N+](=O)[O-],-27.1% (inactive),
CN=c1nc(-c2ccccc2)n(-c2ccccc2)s1,,31.6 µM (active)
Cc1nc2c(ccc3nc(NC(=O)c4ccc5c(c4)OCCO5)sc32)s1,-17.3% (inactive),
CC(=O)OC[C@@H]1O[C@H](CCO/N=C\[C@@H](C)[C@H](OCc2ccccc2)C(C)C)C=C[C@@H]1OC(C)=O,-18.8% [at 11.4 µM] (inactive),
C1CCC(N=C(NC23CC4CC(CC(C4)C2)C3)N2CCOCC2)CC1,,0.631 µM (active)
O=C(Nc1ccc2ccccc2c1)[C@H]1C[C@@H]1[C@H](NP(=O)(c1ccccc1)c1ccccc1)c1ccccc1,14% (inactive),
O=C(CCOc1ccccc1)Nc1ccccc1,21.3% (inactive),
C(=C1/CCCC2=C1Nc1ncnn1C2c1ccccc1)/c1ccccc1 (stereo not given),,inactive
O=C(O)c1ccccc1-c1ccc(/C=c2\sc3nc4cc(Br)cnc4n3c2=O)o1,-8.16% (inactive),
COc1ccc2[nH]c(=O)c(NC(N)=S)nc2c1,-33.1% (inactive),
COc1cc(C)ccc1OCCCOc1ccccc1Cl,7.23% (inactive),
CC(C)=CCC/C(C)=C/CO/N=C1/C[C@@H](O)[C@@H](O)[C@@H]2[C@H]3C(=O)N(c4ccc(F)cc4F)C(=O)[C@@H]3CC[C@@H]12,8.95% [at 11.4 µM] (inactive),
Cc1ccc(OC(=O)N2CCOCC2)cc1,6.26% (inactive),
O=C(Nc1ccccc1N1CCOCC1)c1cnccn1,-17.2% (inactive),
COC(=O)C1=C(C)C(c2ccc(OC)cc2)NC(=S)N1 (stereo not given),-7.77% (inactive),
N#Cc1cccc(-c2nc3cnc(Oc4cccc(Cl)c4)nc3n(C3CC3)c2=O)c1,-3.68% (inactive),
CCOCCCn1cnc2c([nH]c3cc(OC)ccc32)c1=O,-1.75% (inactive),
O=C(O)[C@@H](O)[C@@H](O)[C@@H](O)[C@@H](O)c1nc2ccccc2s1,-1.94% [at 11.4 µM] (inactive),
CC1Cc2ccccc2N1C(=O)Cn1cc([N+](=O)[O-])cn1 (stereo not given),-4.04% (inactive),
CC(C)(C)CNC(CO)C12CC3CC(CC(C3)C1)C2 (stereo not given),,10 µM (active)
Cn1cccc1C(=O)N1CCC2(CC1)CCN(c1ccc(-c3ccccc3)cc1)CC2,-0.937% (inactive),
COc1cc(COc2cc(N)c(Cl)cc2C(=O)CCC2CCN(CCNS(C)(=O)=O)CC2)cc(OC)c1,,0.794 µM (active)

SMILES,"activity, negative = inhibition",AC50
Cn1cccc1C(=O)N1CCC[C@@]2(CCN(Cc3ccccc3)C2)C1,,2 µM (active)
Cc1ccccc1-c1cc(NCc2cccnc2)ncn1,-18.7% (inactive),
CN1CCN2c3ncccc3Cc3ccccc3C2C1 (stereo not given),,0.501 µM (active)
CN(C)C(N)=NCCC[C@H](N)C(=O)O,1.55% (inactive),
Cc1ccc(C(=O)NC(=S)Nc2cccc3nsnc23)cc1,28.9% (inactive),
COc1ccc(-n2c(C)cc(C=O)c2C)cc1Cl,-8.2% (inactive),
COc1ccc(Cc2nnc(NC(=O)c3ccco3)s2)cc1,,inactive
S=C(Nc1ccc2c(c1)Cc1ccccc1-2)Nc1ccc2c(c1)Cc1ccccc1-2,1.03% [at 11.4 µM] (inactive),
CCc1c(C)nc2ccc(Br)cc2c1Cl,,12.6 µM (active)
CCCc1nnc(SCC(=O)N2C(C)CCCC2C)n1CCCOC (stereo not given),0.151% (inactive),
O=C(CSc1nnc2sc3ccccc3n12)NCc1ccco1,-17.7% (inactive),
CCCc1nnc(NC(=O)Cn2cnc3ccccc3c2=O)s1,11.7% (inactive),
CCOC(=O)Cc1csc(NC(=O)c2ccc(Cl)nc2)n1,-18.4% (inactive),
CN(Cc1ccco1)c1ccnc(-c2cccc(NS(C)(=O)=O)c2)n1,,20 µM (active)
CCOC(=O)c1c2ccc(OCC(=O)N/N=C/c3ccc(Cl)cc3)cc2n2ccccc12,-6.7% (inactive),
N=C(C[C@@H](O)COc1ccccc1-c1ccccc1)N1CCCCC1,,31.6 µM (active)
CCN(CC)C(=O)c1sc2[nH]c(=S)n(-c3ccccc3)c(=O)c2c1C,-9.98% (inactive),
Oc1ccc(Br)cc1CNn1cnnc1,22.7% (inactive),
CC(C)(C[C@@]1(C)NC(=O)NC1=O)OCc1ccccc1,1.81% [at 11.4 µM] (inactive),
CCCCOC(=O)c1cc2c(cn1)[nH]c1ccccc12,-13.7% (inactive),
O=C1C2C3c4ccccc4C(c4ccccc43)C2C(=O)N1c1nc(-c2ccccc2)cs1 (stereo not given),15% (inactive),
CC(C)CN1CC2(CCN(C(=O)c3cccc(F)c3)CC2)C1,7.2% (inactive),
O=C(c1ccc(Br)cc1)c1cc([N+](=O)[O-])ccc1N1CCCCC1,-4.02% (inactive),
COc1ccc(/C=N/NC(=O)CCCC(=O)NC2CCCCC2)cc1,16.3% (inactive),
COc1cccc(-c2nccc(NCc3cccs3)n2)c1,,0.316 µM (active)

SMILES,"activity, negative = inhibition",AC50
O=C(O)c1ccc(C(=O)c2ccccc2C(=O)O)cc1C(=O)O,8.1% [at 11.4 µM] (inactive),
COc1ccc(/C=C2\N=C(SC)N(C)C2=O)cc1,-32.1% (inactive),
COc1ccc(NC(=S)Nc2ccccc2)cc1,-11.8% [at 11.4 µM] (inactive),
CN(C)C(=O)c1ccc(-c2ccc3ncnc(Nc4ccc(F)cc4)c3c2)cc1,,10 µM (active)
O=S(=O)(O)c1nc2ccccc2n1Cc1ccccc1,-9.7% (inactive),
COc1cc2c(cc1OC)C(C(=O)N1CCN(c3ccccn3)CC1)C(c1cccs1)N(C)C2=O (stereo not given),-6.69% (inactive),
COc1ccccc1-c1nccc(NCc2ccccc2)n1,,3.98 µM (active)
COc1ccc(N2CCN(C(=S)Nc3cccc(C)c3)CC2)cc1,7.47% (inactive),
Cc1cc(-c2ccccc2)[nH]c(=O)c1S(=O)(=O)c1ccc(Cl)cc1,-13.2% (inactive),
Cc1cc(C)nc(SCCc2cccc[n+]2C)n1,-2.83% [at 11.4 µM] (inactive),
COc1ccc(CCNC(=O)Cn2cnc3c2c(=O)n(C)c(=O)n3C)cc1OC,2.41% (inactive),
O=C(O)COc1ccc(OCCNC[C@@H](O)COc2ccccc2)cc1,-10.1% (inactive),
Cc1noc(C)c1C(=O)N1CCC2(CCCN(C(=O)Nc3cccc(F)c3)C2)CC1,-6.3% (inactive),
CCOC(=O)c1nc2sc(C)c(C)c2c(=O)[nH]1,6.61% (inactive),
Cc1cccc(NC(=O)c2cc(N3C(=O)CCC3=O)ccc2Cl)n1,5.17% (inactive),
Cc1ccc(NC(=O)c2sc3nc[nH]c(=O)c3c2C)c(C)c1,-18.3% (inactive),
CCCCC1(C)NC(=O)c2c(C)sc(C(=O)OCC)c2N1 (stereo not given),5.24% (inactive),
Cn1c(=O)c(-c2cccs2)nc2cnc(Oc3ccccc3)nc21,1.93% (inactive),
COc1cccc2c1[C@@H]1CN(CCCCn3c(=O)[nH]c4c(sc5ncc(-c6ccccc6)nc54)c3=O)C[C@H]1CO2,,31.6 µM (active)
COc1ccc(COC(=O)N/N=C2/C[C@@H](O)[C@@H](O)[C@@H]3[C@H]4C(=O)N(c5ccc(F)cc5F)C(=O)[C@@H]4CC[C@@H]23)cc1,-3.12% [at 11.4 µM] (inactive),
CO[C@@H]1COC(=O)[C@H](C)NC(=O)C/C=C\[C@@H](C)[C@@H](NS(=O)(=O)c2ccc(C)cc2)COC(=O)C/C=C\[C@@H]1C,5.57% [at 11.4 µM] (inactive),
CCC(CC)C(=O)c1c[nH]c(C(=O)NCCc2ccccn2)c1,4.03% (inactive),
C1CCC(C(C[C@@H]2CCCCN2)C2CCCCC2)CC1,,0.501 µM (active)
CC(C)(CCc1nc2ccccc2[nH]1)C(=O)O,-1.31% [at 11.4 µM] (inactive),
COC(=O)Nc1nc2ccc(C(=O)c3cccs3)cc2[nH]1,0.0102% (inactive),

SMILES,"activity, negative = inhibition",AC50
Cc1c(NC(=O)/C=C/C(=O)O)cccc1[N+](=O)[O-],0.595% (inactive),
CCN(CC(=O)Nc1ccc([N+](=O)[O-])cc1OC)c1ccccc1,,14.1 µM (active)
Cc1c(NC(=S)/C=C2\N(C)c3ccccc3C2(C)C)c(=O)n(-c2ccccc2)n1C,-13.2% (inactive),
O=C(N/N=C/c1ccc(Br)s1)c1ccccc1[N+](=O)[O-],-16.7% (inactive),
COC(=O)c1nn(-c2ccc(OC)cc2)c(=O)cc1Oc1cccc(Cl)c1,-27.2% (inactive),
CO[C@@H]1COC(=O)[C@H]2CCCN2C(=O)[C@@H](C)COC(=O)[C@H](COCc2ccccc2)NC(=O)C/C=C\[C@H]1C,1.71% [at 11.4 µM] (inactive),
O=C(NCCCN1CCc2ccccc2C1)Nc1ccc(Cl)cc1,,3.55 µM (active)
CCCN(C(=S)Nc1ccccc1)C1CCS(=O)(=O)C1 (stereo not given),-4.85% (inactive),
COc1cccc(N=Cc2c[nH][nH]c2=O)c1,-11.7% (inactive),
O=C1S/C(=C/c2ccc(N3CCOCC3)o2)C(=O)N1Cc1ccc(F)cc1,-5.57% (inactive),
CCN1C(=O)[C@H]2[C@H]3[C@H](O)[C@H](O)C/C(=N/OC[C@@H](O)COCc4ccco4)[C@H]3CC[C@@H]2C1=O,-6.12% [at 11.4 µM] (inactive),
CCOC(=O)CSc1n[nH]c(NC(=O)c2cccc(C(F)(F)F)c2)n1,0.499% (inactive),
COc1ccccc1CCn1c(=O)c(-c2cn(C)c3ccccc23)nc2cncnc21,-10.1% (inactive),
CN1CCCN(C)C1c1cc([N+](=O)[O-])ccc1O,-9.66% [at 11.4 µM] (inactive),
COc1ccccc1NC(=O)CCc1c(C)[nH]c(=O)c(C#N)c1C,-20.1% (inactive),
COC(Cn1c(C)c(C(C)=O)c(C(C)=O)c1C)OC,17.2% (inactive),
Cc1ccc2oc(-c3cccc(NC(=S)NC(=O)/C=C/c4ccco4)c3)nc2c1,17.9% (inactive),
COc1ccc2c(C=Nc3c(C)n(C)n(-c4ccccc4)c3=O)c(O)n(Cc3ccco3)c(=O)c2c1,-13.3% (inactive),
CCCC[C@@H]1C[C@H]1C(NC(=O)c1ccccc1)c1ccc(-c2ccccc2)cc1 (stereo not given in full),1.14% (inactive),
Clc1ccc(CO[C@@H](Cn2ccnc2)c2ccc(Cl)cc2Cl)cc1,,0.2 µM (active)
COc1ccc2cc(C)c3nnc(SCC(=O)Nc4nc(-c5ccccc5)cs4)n3c2c1,9.28% (inactive),
Cc1cc(C)c(S(=O)(=O)NNC(=O)C2CCN(Cc3ccccc3)CC2)c(C)c1,,15.8 µM (active)
O=C(O)c1cc(C(=O)O)nc(C(=O)O)c1,0.571% [at 11.4 µM] (inactive),
c1ccc(-n2ncc3c2ncn2cnnc32)cc1,-5.51% (inactive),
Cc1cccc(C(=O)NNC(=O)C(=O)NC(C)(C)C)c1,8.26% (inactive),
